# Screens: PubChem, National Center for Advancing Translational Sciences (NCATS)
# Tau fil binding: tau filament binding; P10636; recombinant tau filaments, thioflavin S fluorescence, 15 h; filaments grown with octadecylsulfate alongside compound; Potency, µM (top dose mostly 57.1 µM), without a hit: top-dose activity change, negative = inhibition; hit rate 2% among 71,000; AID 596;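 also: % is scaled to controls: 0 for no effect and ±100 for the full control effect; actives lower thioflavin S fluorescence by blocking filaments or displacing dye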
#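 Thioflavine S fluorescence (ex 450, em 510 nm) reports filaments formed from 1 uM human tau plus 30 uM ODS over 15 h at 37 C (10 mM HEPES pH 7.4, 100 mM NaCl, 5 mM DTT); compounds displacing dye or blocking filaments lower signal.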
# Casp7 inh: allosteric or competitive inhibitors of human caspase-7; P55210; recombinant caspase-7, Ac-DEVD-AFC fluorescence rate; Potency, µM (series often up to 57.5 µM), without a hit: top-dose activity change, negative = inhibition, actives largely listed as inhibitors; hit rate 0.02% among 75,000; active = well fitted inhibition curve with a large enough effect in the main read-out, with a control signal flat, not every such curve was filed as active; inconclusive = small, poorly fitted or top-dose-only effect, or a change in a side signal; also: % of control where 0% means no effect
# Casp1 inh: allosteric or competitive inhibitors of human caspase-1 | P29466 | Caspase-1 enzyme, Ac-WEHD-AFC fluorogenic rate | Potency, µM (highest dose often 57.5 µM), inactives show at the top dose activity change, negative = inhibition, actives largely listed as inhibitors | hit rate 0.03% among 75,000 | AID 900;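 also: plate controls were vehicle for no effect and no substrate for full effect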
# PK Bst: alters activity of Bacillus stearothermophilus pyruvate kinase; purified pyruvate kinase, luminescence ATP production; ribose 5-phosphate activator present at AC10; Potency, µM; hit rate 1.2% among 51,000; AID 361; in the data active = potency below about 11 µM; inconclusive = mostly about 12 µM to 25 µM;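 the screen sought inhibitors and activators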;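 also: scaled between full activation by ribose 5 phosphate and full inhibition by luteolin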
# FLuc inh: firefly luciferase inhibition | purified firefly luciferase, luminescence, 8 min | Potency, µM (titrated, usually from 57.1 µM), without a hit: at the highest dose activity change, negative = inhibition, usual class: inhibitors | hit rate 2.2% among 72,000 | AID 411; also: % is scaled to controls: 0 for no effect and ±100 for the full control effect; nearly all actives have a fitted effect of over 40% in size
#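 Here, luciferase activity is measured as luminescence following an 8 min room-temperature reaction at 10 uM ATP, pH 7.2. Every library sample is titrated.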
# Numbers without * were called inactive; i = inactive; ? = inconclusive; nt = no result shown; [ ] = remark or other dose. Most compounds without a hit are left out; they make up all but 4% or so of the library. Unless noted, calls follow the shape of the dose curve; as a rule, active = well fitted curve in the direction sought with a large enough effect; inconclusive = small, poorly fitted or top-dose-only effect, or another doubt; inactive = no such curve, though single readings can be large; an effect the other way counts as inactive or inconclusive. Potency is read from the fitted curve at half-maximal effect.
SMILES,Tau fil binding,Casp7 inh,Casp1 inh,PK Bst,FLuc inh
Clc1ccc(CSCc2ccc(Cl)cc2Cl)c(Cl)c1,-3%[11.4 µM],1%[11.5 µM],-2%[11.5 µM],nt,3%[11.4 µM]
CCOc1ccc(C(=O)Nc2ccc(Cl)cn2)cc1Cl,168%,-1%,0%,nt,25µM*
CCCC(=O)Nc1nc2ccc(OCC)cc2s1,-10%,-5%,3%,nt,13µM*
N=C(N)SCc1cc(Cl)cc(Cl)c1O,-2%[11.4 µM],1%[11.5 µM],2%[11.5 µM],nt,3%[11.4 µM]
CCCCNc1ncnc2c1cnn2-c1ccc(Cl)cc1,21%,-2%,-3%,nt,10µM*
Cc1nn2cc(-c3ccc(Cl)cc3)nc2s1,-7%,4%,3%,?,3.2µM*
CC1Cc2ccccc2N1Cc1nc2scc(-c3cccs3)c2c(=O)[nH]1 (centres undefined),13µM*,-2%,-3%,>57,-39%
NC(=O)c1ncn([C@@H]2O[C@@H](CO)[C@@H](O)[C@H]2O)c1O,-2%,0%,0%,nt,-2%
CCCc1cc(C(N)=O)c(NC(=O)c2ccoc2C)s1,-24%,-8%,-14%,nt,-9%
CCc1nnc2n1N=C(c1ccc(-c3cc(Cl)ccc3Cl)o1)CS2,16µM*,-4%,0%,>57,-1%
Cc1nc2ccccc2c(=O)n1/N=C/c1cn(-c2ccccc2)nc1-c1cccs1,25%,-2%,-2%,nt,3.2µM*
c1cncc(-c2nc(NCc3cccs3)c3ccccc3n2)c1,34%,-1%,1%,nt,2%[2.29 µM]
CNc1ccccc1C(C)(C)c1cc(-c2ccco2)n[nH]1,32µM*,-27%,?,?,-6%
COc1cc(C(=O)OC(C)C(=O)N2CCc3ccccc3C2)ccc1OCC(=O)N1CCOCC1 (centres undefined),-2%,0%,0%,11*,-2%
Nn1c(Nc2ccccc2)nc2ccccc21,-2%,0%,-3%,nt,13µM*
Cc1ccc2nc(-c3ccc(S(=O)(=O)N4CCOCC4)cc3)cn2c1,11%,-1%,0%,>57,1%
CCOc1ccc(-n2c(COc3ccc(C)cc3)nnc2SCC(N)=O)cc1,2%,-4%,-3%,>57,2%
CCCCCCOC(=O)C(C#N)c1nc2ccccc2nc1N1CCCCC1 (centres undefined),-10%,-19%,-19%,>57,4%
CN(C)c1ccc(-c2ccc3ncnc(NCc4ccccc4)c3c2)cc1,2.5µM*,-22%,?,nt,1%[2.29 µM]
COc1ccc(-c2ccc(-c3nnn(CC(=O)N4CCOCC4)n3)cc2)cc1,-3%,-1%,0%,2.6*,1.6µM*
O=C(Cc1coc2ccc3ccccc3c12)N1CCN(c2ncccn2)CC1,-3%,-7%,-4%,11*,-33%
COc1ccccc1N1CCN(CCCCN2C(=O)CCC2=O)CC1,?,1%,0%,nt,-2%
COc1cccc(OC)c1OCCCc1c(C)n[nH]c1C,-1%,-2%,1%,>57,3%
CC12CC[C@@H]3c4ccc(OP(=O)(O)O)cc4CCC3C1CCC2=O (some centres undefined),9%[11.4 µM],-1%[11.5 µM],-2%[11.5 µM],nt,3%[11.4 µM]
O=C(O)/C=C\C(=O)Nc1ccccn1,-21%[11.4 µM],0%[11.5 µM],2%[11.5 µM],nt,1%[11.4 µM]
SMILES,Tau fil binding,Casp7 inh,Casp1 inh,PK Bst,FLuc inh
Cc1noc(C)c1-c1ccc2ncnc(Nc3ccc(F)cc3)c2c1,8%,-6%,-4%,nt,1%[2.29 µM]
Clc1ccc(OCc2nnc3n2N=C(c2ccc4c(c2)OCCO4)CS3)c(Cl)c1,138%,-3%,-3%,>57,0%
O=C1c2ccccc2C(=O)c2c1ccc(C(=O)O)c2-c1ccc2ccccc2c1,3.2µM*,-3%[11.5 µM],-1%[11.5 µM],nt,-6%[11.4 µM]
COc1ccc(NC(=O)N2CCn3c2nc2ccccc23)cc1,106%,-4%,-2%,5.6*,-4%
OC(CCN1CCCCC1)(c1ccccc1)C1CCCCC1 (centres undefined),nt,1%,2%,>26,-1%[25.5 µM]
Nc1cccc(-c2nc3ccc(N)cc3s2)c1,?,?,nt,0.71*,1µM*
COCCNc1ncnc2ccc(-c3ccoc3)cc12,0%,-26%,?,nt,0%[2.29 µM]
COn1c(=S)[nH]c2ccccc2c1=O,nt,nt,nt,>26,1%[25.5 µM]
COC(=O)[C@@H]1C[C@H]1[C@@H](NC(=O)c1cnccn1)c1ccccc1,-11%,-1%,-2%,nt,nt
